Drawing on PubChem BioAssay AID1259415 (National Center for Advancing Translational Sciences (NCATS), 2018), this text covers activity change, negative = inhibition for 24 molecules.

In all, about 410,000 compounds went through this assay and about 18,000 (4.4%) were called active. About 7% were inconclusive and are not listed. The sample as a whole holds a higher share of actives than the screen did. A number with no mark means an inactive call. Rule as the data show it: active = activity change below about -60%; inconclusive = no clear call, values can overlap the other calls; inactive = above about -39%.
% is scaled to controls: 0 for no effect and ±100 for the full control effect.

The test is described as follows: qHTS Assay for inhibitors of the human cytomegalovirus (HCMV). The conditions noted are these: HFF cells, HCMV-luciferase reporter, 72 h; at 57.5 µM; active compounds read low. An outline of the steps: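 Two-dose cell screen: HFF monolayers treated with compounds and infected with luciferase-expressing HCMV at 1 PFU/cell, 72 h at 37C, then lysed for luciferase measurement.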
`Cc1cccc(N2CCN(C3=C(c4ccccc4)C(=O)c4ccccc43)CC2)c1C`: the activity change, negative = inhibition was -15.5%.

Consider `CCOC(=O)C1CN(S(=O)(=O)c2ccc(OC)cc2)c2cc(Cl)ccc2O1` (centres undefined), for which the activity change, negative = inhibition is -61.8% (active).

`CCCCNC(=O)c1nc2cc(C)c(C)cc2nc1-c1ccc(OC)cc1`: the activity change, negative = inhibition was 9.19%.

Turning to `COc1ccc2c(c1)CC[C@@H]1[C@@H]2CC[C@]2(C)C(=O)CC[C@@H]12`, the activity change, negative = inhibition was -18.8%.

For `O=C(CSc1cccc2cccnc12)N/N=C/c1cccnc1`, the activity change, negative = inhibition is -101% (active).

With `COc1ccc(S(=O)(=O)N2CCCCC2)cc1NC(=O)COc1ccccc1`, the activity change, negative = inhibition was -25.1%.

Consider `Cc1ccc(C)c(Nc2nnc(-c3ccc(C)c(S(=O)(=O)N4CCCCC4)c3)c3ccccc23)c1`, for which the activity change, negative = inhibition was -66.1% (active).

On to `CC1CCCCC1NC(=O)CSc1nnc(N)s1` (centres undefined), for which the activity change, negative = inhibition was 41.4%.

As for `O=C(c1ccc(N2CCOCC2)c([N+](=O)[O-])c1)N1CCN(S(=O)(=O)c2cccs2)CC1`, the activity change, negative = inhibition is 5.8%.

Consider `Brc1ccc(-c2n(-c3ccccn3)c3ccccc3[n+]2-c2ccccn2)cc1`, for which the activity change, negative = inhibition is -11.9%.

As for `CCOc1ccc(NC(=O)c2cnn(-c3ccccc3)c2-n2cccc2)cc1`, the activity change, negative = inhibition is -19.9%.

For the molecule `Cc1ccc(-c2nnc3c4ccccc4c(C)nn23)cc1NC(=O)c1cccc(Br)c1`, the activity change, negative = inhibition is 35.9%.

In the case of `COc1ccccc1NC(=O)C1=C(C)Nc2nc(SCC(=O)c3ccc(C)cc3)nn2C1c1ccccc1C` (centres undefined), the activity change, negative = inhibition is -1.97%.

As to `COC(=O)[C@@H]1CCCN1C(=O)c1cc(COc2cccc3cccnc23)on1`, the activity change, negative = inhibition is -61.4% (active).

For `Cn1c(NC(=O)c2ccccc2)nc2ccccc21`, the activity change, negative = inhibition was -84.9% (active).

Take `CCOc1cc(C(=O)OCC(=O)Nc2cccc(C)c2)ccc1OCC(=O)N1CCOCC1`: the activity change, negative = inhibition was -3.23%.

In the case of `CCOc1ccc(NC(=O)CN(Cc2ccccc2)S(=O)(=O)c2ccc(Cl)cc2)cc1`, the activity change, negative = inhibition was 2.3%.

As for `Cc1ccc(CN(C(=O)COc2ccc(Cl)cc2C)C2CCS(=O)(=O)C2)o1` (centres undefined), the activity change, negative = inhibition was 51.5%.

Turning to `Cc1ccc(-n2c(/C=C/c3cccc(C(F)(F)F)c3)nc3ccccc3c2=O)cc1`, the activity change, negative = inhibition is -5.7%.

With `CCOc1ccc(-n2nc3ccc(NC(=O)c4ccc(OC)c(Cl)c4)cc3n2)cc1`, the activity change, negative = inhibition is 1.85%.

With `Cc1ccc(-c2nn3c(=O)cc(CN4CCN(C(=O)Nc5cccc(C(F)(F)F)c5)CC4)nc3s2)cc1`, the activity change, negative = inhibition was 10.5%.

For `CCOCCCNC(=S)Nc1ccc2nc(N3CCN(CC)CC3)cc(C)c2c1`, the activity change, negative = inhibition was -1.19%.

Take `CC1CCCCC1NC(=O)CCS(=O)(=O)c1ccc2c(c1)NC(=O)CO2` (centres undefined): the activity change, negative = inhibition was -22.8%.

Consider `COC(=O)c1ccc(S(=O)(=O)N2CCC(c3nc4ccccc4o3)CC2)cc1`, for which the activity change, negative = inhibition was -36.4%.
